Experimental data as given in PubChem BioAssay (NCI).
The panel holds about 83,000 compounds, 20% with a hit somewhere; the sample as a whole holds those more often.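 Treatment: one concentration, 48 hours, 96-well format. Scoring: percent growth, with anything below 10 considered active.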 Unmarked numbers belong to inactive results. Activity calls are given as the source filed them.

Legend:
Assay in all cases: NCI-60 one-dose screen, 48 h (100 = growth as untreated, 0 = no growth, -100 = all killed)
Conditions in all cases: 10 µM unless noted
RPMI-8226 leukemia = system: RPMI-8226 leukemia
OVCAR-8 ovarian = system: OVCAR-8 ovarian
OVCAR-5 ovarian = system: OVCAR-5 ovarian
OVCAR-4 ovarian = system: OVCAR-4 ovarian
SK-OV-3 ovarian = system: SK-OV-3 ovarian
IGROV1 ovarian = system: IGROV1 ovarian
OVCAR-3 ovarian = system: OVCAR-3 ovarian
HS 578T breast = system: HS 578T breast
NCI/ADR-RES ovarian = system: NCI/ADR-RES ovarian
T-47D breast = system: T-47D breast

| SMILES | growth (RPMI-8226 leukemia) | growth (OVCAR-8 ovarian) | growth (OVCAR-5 ovarian) | growth (OVCAR-4 ovarian) | growth (SK-OV-3 ovarian) | growth (IGROV1 ovarian) | growth (OVCAR-3 ovarian) | growth (HS 578T breast) | growth (NCI/ADR-RES ovarian) | growth (T-47D breast) |
| --- | --- | --- | --- | --- | --- | --- | --- | --- | --- | --- |
| Cc1ccc(OCCCCCCNCCO)c(C)c1 | 9.43% (active) | -10% (active) | 35.9% | 16.8% | 16.8% | -4.59% (active) | 24% | 18.5% | 8.9% (active) | 5.9% (active) |
| COc1ccc(Cn2c(Br)c3c(c2Br)-c2nc(N)sc2CC3)cc1 | 27.3% | 41% | 91.4% | 47.8% | 24% | 34.7% | 7.35% (active) | 34.1% | 18.5% | 50.4% |
| Nc1ccccc1-c1ccc(-c2ccc(Cl)cc2)c2c1[nH]c1ccccc12 | 42.1% | 77% | 91.2% | 92.5% | 106% | 62.3% | 79% | 82.4% | 77.2% | 60.4% |
| Cc1cc(OC(=O)c2ccc([N+](=O)[O-])cc2)nc2[nH]c(=O)sc12 | 99.8% | 102% | 105% | 98.7% | 115% | 96.9% | 108% | 95.7% | 104% | 99.7% |
| O=C(N/N=C/c1ccccc1Cl)C(=O)Nc1cccc(C(F)(F)F)c1 | 93.9% | 83% | 97.4% | 101% | 102% | 92.9% | 115% | 111% | 98.4% | 90.2% |
| C1=CC2(C=C1)OC21CCC2(C=CC3(C2)OC3C2CCCCC2)CC1 (stereo not given) | 103% | 107% | 104% | 103% | 109% | 107% | 110% | 103% | 98.4% | 104% |
| CN(O)c1nc(N(C)O)nc(N2CCOCC2)n1 | 36.8% | 33.8% | 68.9% | 1.09% (active) | 8.47% (active) | 20.1% | 5.41% (active) | 75.9% | 21.6% | 40.9% |
| NC(CCl)=NCCC[C@H](N)C(=O)O | 99.6% | 99.5% | 105% | 93% | 105% | 116% | 117% | 99.3% | 101% | 98.2% |
| COc1cc(C(C)n2cc(-c3ccccc3)nn2)ccc1OC1CCCCC1 (stereo not given) | 35% | 55.3% | 92.6% | 55.2% | 73.4% | 77.2% | 67.6% | 91.4% | 49.3% | 58.8% |
| CN1C(=O)N(C)C2Nn3c(s/c(=C4\C(=O)N(CCc5ccccc5)c5ccccc54)c3=O)=NC21 (stereo not given) | 57.2% | 80.9% | 75.2% | 79.3% | 76.9% | 83% | 39.7% | 70.5% | 43.8% | 67.6% |
| COc1cc(C(C)n2cc(-c3ccccc3)nn2)ccc1OC1CCCC1 (stereo not given) | 36.1% | 65.6% | 93.1% | 54.9% | 75.8% | 70.9% | 61.5% | 94% | 45% | 51.5% |
| CCC1=C[C@@H]2CN(C1)Cc1c([nH]c3ccccc13)[C@@](C(=O)OC)(c1cc3c(cc1OC)N(C)[C@H]1[C@@](O)(C(=O)OC)[C@H](OC(C)=O)[C@]4(CC)[C@@H]5C[C@@H]5CN5CC[C@]31[C@@H]54)C2 | -20.3% (active) | 14.5% | 44.6% | 14.6% | -24% (active) | 1.74% (active) | -25.8% (active) | -5.73% (active) | 1.35% (active) | 72% |
| Nc1nc(N)c2c(n1)NC1(C=C(O)c3ccccc31)C1=C(N2)c2ccccc2C1=O (stereo not given) | 107% | 103% | 116% | 98.1% | 121% | 92.3% | 113% | 111% | 107% | 112% |
| CCCc1c(C)c2sc(=O)[nH]c2[nH]c1=O | 112% | 104% | 103% | 100% | 104% | 112% | 113% | 103% | 105% | 102% |
| COc1ccccc1N1C(=N)S/C(=C\c2ccc(OCc3ccccc3F)cc2)C1=O | 70.1% | 55.3% | 101% | 87% | 102% | 73.5% | 86.7% | 86.7% | 71.3% | 66.8% |
| CCOC(=O)c1cc2c(n1Cc1cc(OC)cc(OC)c1)-c1oncc1CCC2 | 20.2% | 19.5% | 58.9% | 37.7% | -0.349% (active) | -38.4% (active) | -35.7% (active) | 21.5% | 6.97% (active) | 66.8% |
| COc1cc2nc(-c3cccc4cccnc34)nc(NC3CCN(Cc4ccccc4)CC3)c2cc1OC | -48.7% (active) | -55% (active) | -90.6% (active) | -91.1% (active) | -74.7% (active) | -61.5% (active) | -85.9% (active) | -41.7% (active) | 6.52% (active) | -64.4% (active) |
| CCOc1cccc(/C=N/NC(=O)C(=O)Nc2cccc(C(F)(F)F)c2)c1O | 29% | 25.6% | 47.4% | 31% | 49.2% | 25.3% | 29.3% | 69.3% | 9.74% (active) | 30.9% |
| CCOC(=O)c1cnc2c(C)cccc2c1Nc1ccc(C(C)=O)cc1 | -34.2% (active) | 35% | 45% | 16.2% | 68.2% | 2.45% (active) | -8.93% (active) | 25.6% | 25.1% | -18.4% (active) |
| COc1ccc(-c2c(-c3ccc(OC)c(O)c3)cnc3ncnn23)cc1 | 108% | 101% | 103% | 104% | 110% | 110% | 112% | 104% | 102% | 103% |
| O=C(Nc1ccc(F)cc1F)c1cc(Cl)ccc1O | 1.46% (active) | 10.6% | 15.3% | 16.6% | -11.2% (active) | 19.3% | 7.98% (active) | 9.26% (active) | 7.62% (active) | -12.4% (active) |
| O=C(CCc1nnc2sc(Cc3ccccc3Cl)nn12)c1nc2ncccc2[nH]1 | 103% | 93.4% | 93.3% | 92.5% | 108% | 79.6% | 96.9% | 88.7% | 95.4% | 90.6% |
| CCOC(=O)c1c2c(c(C)n1Cc1ccc(OC)cc1)-c1oncc1CC2 | 62.9% | 88.3% | 81.7% | 89.6% | 105% | 80.8% | 98.5% | 69.7% | 85.8% | 90.5% |
| O=c1oc2ccc(Cl)cc2c(=O)n1-c1ccc(F)cc1F | -1.02% (active) | 11.4% | 16.6% | 18.5% | -7.81% (active) | 16.2% | 6.16% (active) | 8.54% (active) | 7.29% (active) | -10.7% (active) |
| CC(C)C[C@H](C(=O)N[C@H](C(N)=O)C(C)C)N1CC=CCN(OCc2ccccc2)S1(=O)=O | 98.7% [2.5 µM] | 95.2% [2.5 µM] | 95.2% [2.5 µM] | 109% [2.5 µM] | 88.3% [2.5 µM] | 107% [2.5 µM] | 112% [2.5 µM] | 107% [2.5 µM] | 95.6% [2.5 µM] | 95.7% [2.5 µM] |
| Cn1nc(C(C)(C)C)cc1NC(=O)Cc1ccc(/C=C2\C(=O)Nc3ccccc32)cc1 | 28.7% | 54.6% | 107% | 47.6% | 60.7% | 59% | 64.5% | 74.7% | 66.9% | 14.9% |
| CCOC(=O)c1c2c(n3cccc(Cl)c13)C(=O)c1ncccc1C2=O | 61.2% | 12% | 84.1% | 23.5% | 54.4% | 61.9% | 5.39% (active) | 61.3% | 38.3% | 75.9% |
